Reference: PubChem BioAssay (NCATS)
“And” between values parts separate entries of the source, which are not always exact repeats. Identical values can stand only once. Records with an inconclusive call do not appear. The source made the active and inactive calls. Calls come from the whole dose curve; as a rule, active = well fitted curve in the direction sought with a large enough effect; inconclusive = small, poorly fitted or top-dose-only effect, or another doubt; inactive = no such curve, though single readings can be large; an effect the other way counts as inactive or inconclusive.

Columns and labels:
[1] = molecular target: DNA repair nuclease/redox regulator APEX1 (Homo sapiens) (UniProt P27695); test: qHTS Validation Assay for Inhibitors of the Human Apurinic/apyrimidinic Endonuclease 1 (APE1) (AID 1705;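 note: TAMRA fluorescence gain over two minutes as APE1 cuts a quenched THF abasic duplex; series mostly up to about 57 µM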)
Summary of the method: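 Activity read as rising fluorescence (598 nm emission, 525 nm excitation) from incision of a TAMRA/BHQ-2 duplex carrying a THF abasic site (50 nM). Compound and enzyme sat 15 min at RT before substrate start; signal change between first and third 60-s reads.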

[2] = Counterscreen for APE1 Inhibitors: Fluorescent Dye Displacement Validation Assay (AID 1707)
Summary of the method: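 ThO 250 nM + dsDNA 50 nM (THF abasic site, 5'-TAMRA), Tris-HCl pH7.5/50mM NaCl/2 mM MgCl2/0.01% Tween-20; compounds pin-transferred; ex 480/em 540 nm endpoint. Neutral = no compound; no-DNA ThO wells = negative control.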

[3] = molecular target: Endonuclease 4 (Escherichia coli (strain K12)) (UniProt P0A6C1); test: Counterscreen for APE1 Inhibitors: qHTS Validation Assay for Inhibitors of Endonuclease IV (AID 1708)
Summary of the method: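 Enzymatic AP-site incision assay using a double-stranded THF substrate labelled with TAMRA and BHQ-2; released fluorescence signals activity. Enzyme 2 nM, substrate 50 nM, 15 min compound preincubation.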

[4] = qHTS for differential inhibitors of proliferation of Plasmodium falciparum line 7G8 (AID 1815);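 note: parasite growth measured after three days of incubation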; note: potency is the fitted concentration of half-maximal effect
[5] = qHTS for differential inhibitors of proliferation of Plasmodium falciparum line GB4 (AID 1816); conditions: Potency: Plasmodium falciparum GB4 proliferation inhibition;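 note: parasite growth measured after 72 h incubation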; note: potency is the fitted concentration of half-maximal effect
[6] = qHTS for differential inhibitors of proliferation of Plasmodium falciparum line 3D7 (AID 1876); note: potency is the fitted concentration of half-maximal effect
[7] = qHTS for differential inhibitors of proliferation of Plasmodium falciparum line D10 (AID 1877);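 note: parasites grown with compound for 72 h before DNA staining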; note: potency is the fitted concentration of half-maximal effect
[8] = qHTS for differential inhibitors of proliferation of Plasmodium falciparum line Dd2 (AID 1882); conditions: Potency: Plasmodium falciparum Dd2 proliferation inhibition; note: nearly all actives have a fitted effect of over 65% in size; note: potency is the fitted concentration of half-maximal effect
Summary of the method: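 SYBR Green I DNA fluorescence read-out, ex 485/em 535 nm. Signals were normalized to 0.29 uM artemisinin and DMSO wells, then corrected using vehicle-only plates flanking each stack. Parasite growth ran 72 h in erythrocytes before lysis.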

[9] = qHTS for differential inhibitors of proliferation of Plasmodium falciparum line W2 (AID 1883); conditions: Potency: Plasmodium falciparum W2 proliferation inhibition;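 note: parasites grown with compound for 72 h before lysis and staining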; note: potency is the fitted concentration of half-maximal effect
[10] = qHTS for differential inhibitors of proliferation of Plasmodium falciparum line HB3 (AID 1886); conditions: Potency: Plasmodium falciparum HB3 proliferation inhibition;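 note: parasites grown with compound for 72 h before SYBR Green readout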; note: potency is the fitted concentration of half-maximal effect
[11] = molecular target: Ferritin light chain (Equus caballus) (UniProt P02791); test: qHTS Validation Assay for Identification of Novel General Anesthetics (AID 2323); note: series mostly up to about 77 µM
Summary of the method: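 Competitive displacement of the profluorescent anesthetic 1-AMA (50% saturated, PBS) from 10 uM apoferritin, 10 min, room temperature. Activity is normalized 380/535 nm fluorescence; concentration-response fitted with a four-parameter Hill equation.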

[12] = molecular target: ATP-dependent DNA helicase Q1 (Homo sapiens) (UniProt P46063); test: qHTS Validation Assay for Inhibitors of RecQ-Like Dna Helicase 1 (RECQ1) (AID 2353); note: potency is the fitted concentration of half-maximal effect
Summary of the method: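 50 nM RECQ1T1 preincubated 15 min with compound in Tris pH 8.0 buffer with MgCl2, DTT, Tween-20 and 2.5 ug/ml poly(dI-dC); started with 200 nM TAMRA/BHQ-2 forked duplex and 2 mM ATP. Unwinding read as fluorescence (525/598 nm), two reads 2 h apart.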

[13] = Cytometric Cell-Based qHTS for Inhibitors of the mTORC1 Signaling Pathway in MEF (Tsc2-/-, p53-/-) Cells (AID 2660);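 note: Tsc2 and p53 null MEFs carrying empty vector with compound for 24 h; percent of cells above a phospho-rpS6 to PI ratio cutoff in each well; series mostly up to about 38 µM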
Summary of the method: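 Percent of cells positive for normalized phospho-S6 staining is reported, with the cutoff set from rapamycin (7.5 nM) versus DMSO wells. Tsc2-/-, p53-/- MEFs received compound for 24 hrs.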

[14] = High Content Imaging Cell-Based qHTS for Inhibitors of the mTORC1 Signaling Pathway in MEF (Tsc2-/-, p53-/-) Cells (AID 2666);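 note: percent of cells scored positive for phospho-rpS6 Ser235/236 immunostaining by imaging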
Summary of the method: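 Cells were plated, dosed with compound after 24 hrs, and incubated another 24 hrs at 37 degree Celsius. Fixed cells were immunostained for phospho-rpS6 Ser235/236 and counterstained, and the normalized signal was scored as % active cells against rapamycin and DMSO controls.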

[15] = High Content Imaging Cell-Based qHTS for Inhibitors of the mTORC1 Signaling Pathway in MEF Cells (AID 2667);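 note: Tsc2-/- p53-/- MEFs stably re-expressing wild-type Tsc2 exposed 24 h; series mostly up to about 38 µM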
Summary of the method: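 Immunofluorescence for rpS6 phosphorylation in MEFs of Tsc2-/-, p53-/- background rescued with WT Tsc2. Compound exposure lasted 24 hrs. Inhibition was scored against rapamycin-treated control wells.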

[16] = Cytometry Cell-Based qHTS for Inhibitors of the mTORC1 Signaling Pathway in MEF cells (AID 2668);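 note: Tsc2-/- p53-/- mouse embryonic fibroblasts stably re-expressing wild-type Tsc2; percent cells positive for phospho-rpS6 Ser235/236 relative to propidium iodide stain; series mostly up to about 38 µM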
Summary of the method: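 Phospho-rpS6 (Ser235/236) immunofluorescence over PI signal, scored as % positive cells using thresholds from 7.5 nM rapamycin and DMSO wells, after 24 h compound exposure of WT-Tsc2-rescued Tsc2-/-, p53-/- MEFs. PI cell count recorded for viability.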

[17] = molecular target: Ubiquitin carboxyl-terminal hydrolase 2 (Homo sapiens) (UniProt O75604); test: qHTS Validation Assay for Inhibitors of Ubiquitin-specific Protease USP2a Using CHOP2 as the Reporter (AID 463106)
Summary of the method: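 10nM USP2 core + cpd, 30min RT; add 25nM Ub-CHOP2/25nM substrate; 60min RT; FI 485/531nm. Buffer Tris pH 8.0, CaCl2, BME, CHAPS. Norm. to NEM = 100% inhibition; time-zero read flags fluorescent artifacts.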

[18] = molecular target: RecQ-like DNA helicase BLM (Homo sapiens) (UniProt P54132); test: qHTS Validation Assay for Inhibitors of Bloom's syndrome helicase (BLM) (AID 2364)
Summary of the method: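 Forked 20-bp duplex substrate (200 nM, TAMRA/BHQ-2) plus 2 mM ATP added after 15 min compound preincubation with 50 nM enzyme, pH 8.0, poly(dI-dC) 2.5 ug/ml. Strand separation followed by fluorescence (525/598 nm) over 2 h, normalized to enzyme-free and DMSO controls.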

[19] = Validation screen for small molecules that induce DNA re-replication in MCF 10A normal breast cells (AID 463097); note: nearly all actives have a fitted effect of over 60% in size
Summary of the method: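 Read-out is Hoechst total nuclear intensity by fluorescence scanning imager, flagging increased high-DNA-content nuclei. Compounds were incubated with MCF 10A cells for 48 hr (37 C, 5% CO2) before 40 min staining.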

Measured: Potency

Chain of DNA repair nuclease/redox regulator APEX1 (Homo sapiens) (P27695 whole entry, looked up): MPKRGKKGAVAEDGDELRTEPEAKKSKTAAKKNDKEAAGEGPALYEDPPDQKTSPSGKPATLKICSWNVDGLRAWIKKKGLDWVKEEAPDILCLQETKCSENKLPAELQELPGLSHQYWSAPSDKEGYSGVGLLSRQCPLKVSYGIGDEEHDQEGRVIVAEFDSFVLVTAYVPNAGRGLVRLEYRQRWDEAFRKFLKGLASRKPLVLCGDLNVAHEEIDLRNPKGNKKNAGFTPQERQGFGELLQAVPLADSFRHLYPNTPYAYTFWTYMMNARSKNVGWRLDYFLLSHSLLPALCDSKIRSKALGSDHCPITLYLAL
Chain of Ubiquitin carboxyl-terminal hydrolase 2 (Homo sapiens) (O75604 whole entry, looked up): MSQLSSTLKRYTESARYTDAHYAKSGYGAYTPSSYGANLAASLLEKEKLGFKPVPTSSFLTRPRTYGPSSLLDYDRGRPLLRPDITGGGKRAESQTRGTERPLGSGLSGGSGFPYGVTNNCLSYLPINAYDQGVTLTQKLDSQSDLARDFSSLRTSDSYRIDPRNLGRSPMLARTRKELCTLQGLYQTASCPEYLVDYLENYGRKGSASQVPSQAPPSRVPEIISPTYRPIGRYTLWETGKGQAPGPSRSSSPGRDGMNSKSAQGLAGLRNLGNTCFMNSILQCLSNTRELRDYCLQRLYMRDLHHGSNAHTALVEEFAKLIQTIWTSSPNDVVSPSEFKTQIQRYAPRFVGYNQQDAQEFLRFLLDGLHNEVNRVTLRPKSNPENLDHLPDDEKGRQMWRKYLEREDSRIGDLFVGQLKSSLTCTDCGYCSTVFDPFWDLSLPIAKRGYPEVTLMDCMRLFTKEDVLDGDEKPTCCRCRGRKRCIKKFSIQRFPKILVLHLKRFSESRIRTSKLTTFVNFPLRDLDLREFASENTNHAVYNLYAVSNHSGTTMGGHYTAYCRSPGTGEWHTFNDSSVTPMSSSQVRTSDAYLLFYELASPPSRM
Chain of ATP-dependent DNA helicase Q1 (Homo sapiens) (P46063 whole entry, looked up): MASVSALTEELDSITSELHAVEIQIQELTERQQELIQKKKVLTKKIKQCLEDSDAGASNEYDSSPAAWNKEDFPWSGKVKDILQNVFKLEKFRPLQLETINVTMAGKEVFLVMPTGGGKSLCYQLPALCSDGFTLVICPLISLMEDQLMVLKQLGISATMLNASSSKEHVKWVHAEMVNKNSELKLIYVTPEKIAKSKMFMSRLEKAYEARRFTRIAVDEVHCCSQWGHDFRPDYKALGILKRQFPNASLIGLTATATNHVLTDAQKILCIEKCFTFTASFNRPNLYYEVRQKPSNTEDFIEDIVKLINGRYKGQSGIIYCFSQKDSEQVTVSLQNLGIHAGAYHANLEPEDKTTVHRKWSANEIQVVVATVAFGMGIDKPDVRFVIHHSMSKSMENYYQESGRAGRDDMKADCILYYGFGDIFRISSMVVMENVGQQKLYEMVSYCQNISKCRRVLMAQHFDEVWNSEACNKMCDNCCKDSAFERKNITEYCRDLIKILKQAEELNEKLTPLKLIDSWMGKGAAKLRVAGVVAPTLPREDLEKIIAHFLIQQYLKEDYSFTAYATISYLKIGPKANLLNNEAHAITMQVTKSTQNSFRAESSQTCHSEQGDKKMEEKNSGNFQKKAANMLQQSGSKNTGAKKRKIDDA
Chain of Ferritin light chain (Equus caballus) (P02791 2-175 limits assumed): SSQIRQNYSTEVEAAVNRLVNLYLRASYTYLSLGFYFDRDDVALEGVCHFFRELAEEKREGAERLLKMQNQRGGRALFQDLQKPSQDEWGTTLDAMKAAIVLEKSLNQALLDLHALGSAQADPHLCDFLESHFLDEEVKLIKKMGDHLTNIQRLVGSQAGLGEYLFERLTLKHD
Chain of RecQ-like DNA helicase BLM (Homo sapiens) (P54132 whole entry, looked up): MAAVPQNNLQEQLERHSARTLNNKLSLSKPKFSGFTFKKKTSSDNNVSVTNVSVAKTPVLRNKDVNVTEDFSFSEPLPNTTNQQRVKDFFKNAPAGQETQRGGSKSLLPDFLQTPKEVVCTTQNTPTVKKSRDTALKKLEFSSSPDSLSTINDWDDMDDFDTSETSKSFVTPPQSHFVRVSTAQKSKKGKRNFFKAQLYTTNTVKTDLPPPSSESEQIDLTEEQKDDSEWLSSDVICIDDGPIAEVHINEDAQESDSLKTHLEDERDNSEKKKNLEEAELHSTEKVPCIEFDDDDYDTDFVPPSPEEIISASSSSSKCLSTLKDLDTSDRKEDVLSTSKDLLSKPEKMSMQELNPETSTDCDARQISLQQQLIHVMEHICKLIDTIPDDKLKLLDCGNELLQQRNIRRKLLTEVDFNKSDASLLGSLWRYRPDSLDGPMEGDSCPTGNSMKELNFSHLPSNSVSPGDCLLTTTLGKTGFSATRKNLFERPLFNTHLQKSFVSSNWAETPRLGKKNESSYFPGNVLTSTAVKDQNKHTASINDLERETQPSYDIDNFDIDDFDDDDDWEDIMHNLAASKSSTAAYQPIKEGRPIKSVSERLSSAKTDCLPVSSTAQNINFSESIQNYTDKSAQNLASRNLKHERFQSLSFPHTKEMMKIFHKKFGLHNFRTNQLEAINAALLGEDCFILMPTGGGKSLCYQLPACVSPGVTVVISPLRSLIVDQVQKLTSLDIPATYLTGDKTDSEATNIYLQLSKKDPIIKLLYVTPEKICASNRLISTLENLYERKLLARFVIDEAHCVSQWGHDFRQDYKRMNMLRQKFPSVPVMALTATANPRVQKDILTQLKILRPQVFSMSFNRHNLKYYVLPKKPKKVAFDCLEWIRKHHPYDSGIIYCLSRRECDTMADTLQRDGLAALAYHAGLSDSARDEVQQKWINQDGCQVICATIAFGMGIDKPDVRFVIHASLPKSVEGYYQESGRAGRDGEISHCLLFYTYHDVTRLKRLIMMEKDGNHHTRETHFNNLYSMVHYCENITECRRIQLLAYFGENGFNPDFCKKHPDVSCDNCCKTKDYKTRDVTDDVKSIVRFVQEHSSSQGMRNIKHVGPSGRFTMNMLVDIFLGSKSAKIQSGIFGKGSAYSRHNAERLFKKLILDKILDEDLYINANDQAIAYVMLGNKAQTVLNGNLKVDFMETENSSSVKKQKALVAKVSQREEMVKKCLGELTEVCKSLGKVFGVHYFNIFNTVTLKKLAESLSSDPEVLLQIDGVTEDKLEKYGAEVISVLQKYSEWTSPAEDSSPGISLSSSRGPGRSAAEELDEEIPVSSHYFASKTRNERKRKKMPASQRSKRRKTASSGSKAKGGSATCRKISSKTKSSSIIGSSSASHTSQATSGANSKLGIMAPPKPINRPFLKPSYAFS

C[C@]12C=CC(=O)C=C1CC[C@H]1[C@@H]3C[C@@H](O)[C@](O)(C(=O)CO)[C@@]3(C)C[C@H](O)[C@@]12F
inactive: [1] | [2] | [3] | [4] | [5] | [6] | [7] | [8] | [9] | [10] | [11] | [12] | [13] | [14] | [15] | [16] | [17]

CC(C)(C)NCC(O)c1cc(O)cc(O)c1 (stereo unspecified)
inactive: [1] | [2] | [3] | [4] | [5] | [6] | [7] | [8] | [9] | [10] | [11] | [12] | [13] | [14] | [15] | [16] | [17]

CC(C)COCC(CN(Cc1ccccc1)c1ccccc1)N1CCCC1 (stereo unspecified)
inactive: [1] | [2] | [3] | [4] | [5] | [6] | [7] | [8] | [10] | [11] | [12] | [18] | [13] | [14] | [15] | [17]

CN1CCN(CC(=O)N2c3ccccc3C(=O)Nc3cccnc32)CC1
inactive: [1] | [2] | [3] | [4] | [5] | [6] | [8] | [9] | [10] | [11] | [12] | [18] | [13] | [14] | [15] | [17]

NCCCNCCSP(=O)(O)O
inactive: [1] | [2] | [3] | [4] | [5] | [6] | [7] | [8] | [9] | [10] | [11] | [12] | [13] | [14] | [15] | [16] | [19] | [17]

CCc1cccc(N(C)C(N)=Nc2cccc3ccccc23)c1
inactive: [1] | [2] | [3] | [12] | [18] | [13] | [14] | [17]
active: [4] 3.16 µM | [5] 10 µM | [6] 12.6 µM | [7] 14.1 µM | [9] 0.631 µM | [10] 11.2 µM

OCCN1CCN(CCCN2c3ccccc3C=Cc3ccccc32)CC1
inactive: [1] | [2] | [3] | [11] | [12] | [18] | [13] | [14] | [15] | [16]
active: [4] 3.16 µM and 3.98 µM | [5] 5.01 µM and 4.47 µM | [6] 11.2 µM and 8.91 µM | [7] 10 µM | [8] 5.62 µM and 7.94 µM | [9] 2.51 µM and 2.24 µM | [10] 8.91 µM and 12.6 µM

C[N+](C)(C)CCOC(=O)CCC(=O)OCC[N+](C)(C)C
inactive: [1] | [2] | [3] | [4] | [5] | [6] | [7] | [8] | [9] | [10] | [11] | [12] | [13] | [14] | [15] | [16] | [19] | [17]

CCCC(C(=O)OCCN(CC)CC)(c1ccccc1)c1ccccc1
inactive: [1] | [2] | [3] | [11] | [12] | [13] | [14] | [15]
active: [4] 1.78 µM | [5] 3.16 µM | [6] 2.24 µM | [7] 3.16 µM | [8] 7.08 µM | [9] 1.78 µM | [10] 2.51 µM

CCCCNc1c(C(=O)OCC)c(C)nc2c1cnn2CC
inactive: [1] | [2] | [3] | [11] | [12] | [13] | [14] | [15] | [16]
active: [4] 7.94 µM | [5] 12.6 µM | [6] 12.6 µM | [7] 14.1 µM | [9] 11.2 µM | [10] 12.6 µM

C[C@]12CCC(=O)C=C1CC[C@@H]1[C@@H]2C(=O)C[C@@]2(C)[C@H]1CC[C@]2(O)C(=O)CO
inactive: [1] | [2] | [3] | [4] | [5] | [6] | [7] | [8] | [10] | [11] | [12] | [18] | [13] | [14] | [15] | [16] | [19]

CN1CCN(C2=Nc3ccccc3Oc3ccc(Cl)cc32)CC1
active: [4] 7.08 µM | [5] 11.2 µM | [6] 12.6 µM | [7] 11.2 µM | [9] 5.01 µM | [10] 10 µM
inactive: [1] | [2] | [3] | [12] | [13] | [14] | [15] | [16] | [19] | [17]

CN(C)C/C=C(/c1ccc(Br)cc1)c1cccnc1
active: [4] 7.08 µM | [5] 12.6 µM | [6] 10 µM | [7] 11.2 µM | [9] 7.08 µM
inactive: [1] | [2] | [3] | [11] | [12] | [18] | [13] | [14] | [15] | [19] | [17]

NC(=O)c1ncn([C@@H]2O[C@H](CO)[C@@H](O)[C@H]2O)c1O
inactive: [1] | [2] | [3] | [4] | [5] | [6] | [7] | [8] | [9] | [10] | [11] | [12] | [13] | [14] | [15] | [16] | [19]

NS(=O)(=O)c1cc2c(cc1Cl)NC(C1CC3C=CC1C3)NS2(=O)=O (stereo unspecified)
active: [12] 11.2 µM
inactive: [1] | [2] | [3] | [4] | [5] | [6] | [7] | [8] | [9] | [10] | [13] | [14] | [15] | [16] | [19] | [17]
